This passage reports z-score and composite z-score results from PubChem BioAssay.

The source made the active and inactive calls. Unless noted, no rule for the calls is given here.

A short description of experiment [1]: resazurin metabolic signal in HepG2 cells – cell-based, resazurin fluorescence, 24 h, PK04 Diversity Set, profiling panel (AID 1172). Also: test concentration not given here. The following applies: HepG2 viability, higher = more signal.
Experiment [2] can be described thus: budding yeast growth changes without added modifier – OD600, strain BY4716, 24 h, basal condition, primary screen (AID 1173). As to conditions: S. cerevisiae BY4716 growth, OD600, 24 h; higher = more signal, called active from +8 up or from −8 down.
Experiment [3] is described as follows: viability profiling in MM1S myeloma cells – cell-based, resazurin fluorescence, basal, 24 h, PK04 Diversity Set, profiling panel (AID 1174).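 Also: MM1S multiple myeloma cell line; test concentration not given here.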 The following applies: higher = more signal, called active from +8 up or from −8 down.
The target of experiment [4] is Dihydroorotate dehydrogenase (quinone), mitochondrial (Plasmodium falciparum (isolate 3D7)) (UniProt Q08210). The experiment is described as follows: inhibition of P. falciparum DHODH – biochemical, C-terminal His tag, absorbance 600 nm, primary screen (AID 1175).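 Also: recombinant parasite enzyme with a five histidine tag at its C terminus; test concentration not given here.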 The following applies: PfDHODH enzyme, DCIP absorbance 600 nm; higher = more signal, called active from +8 up or from −8 down.

Experiment [5] in a line: inhibition of PAO1 biofilm formation – strain PAO1, LB-PBS medium, absorbance 600 nm, primary screen (AID 1176). Also: test concentration not given here. As to conditions: P. aeruginosa PAO1 growth/biofilm, A600, 12 h; higher = more signal.
Experiment [6] in a line: growth modulation of vineyard yeast isolate – strain RM11-1a, OD600, basal, 24 h, primary screen (AID 1177).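 Also: cultures grown under basal conditions with no added stressor; test concentration not given here.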 The following applies: S. cerevisiae RM11-1a growth, OD600, 24 h; higher = more signal, called active from +8 up or from −8 down.
Experiment [7] in a line: growth of efflux-deficient E. coli DRC39 – strain DRC39, OD650, 24 h, E. coli filamentation inducers, primary screen (AID 1178).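 Also: growth measured as culture turbidity by optical density at 650 nm; test concentration not given here.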 The following applies: E. coli DRC39 acrAB, higher = more signal, called active from +8 up or from −8 down.
Experiment [8] in a line: growth of efflux-deficient E. coli DRC39 – strain DRC39, OD650, 48 h, E. coli filamentation inducers, primary screen (AID 1179).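 Also: screen aims at cell division blockers that make cells filament.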 The following applies: E. coli DRC39 delta-acrAB growth, higher = more signal, called active from +8 up or from −8 down.
Experiment [9] is described as follows: viability profiling in RPMI8226 myeloma cells – cell-based, resazurin fluorescence, basal, 24 h, PK04 Diversity Set, profiling panel (AID 1180).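 Also: RPMI8826 multiple myeloma cell line at 5000 cells per well; test concentration not given here.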 The following applies: higher = more signal.
Experiment [10] addresses E3 ubiquitin-protein ligase XIAP (Homo sapiens) (UniProt P98170). The experiment is described as follows: small molecules binding XIAP protein – biophysical, small-molecule microarray, fluorescence 635 nm, primary screen (AID 1181).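 Also: score merges 667 nm emission and signal to noise over triplicate slides.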 As to conditions: higher = more signal.

Chain of Dihydroorotate dehydrogenase (quinone), mitochondrial (Plasmodium falciparum (isolate 3D7)) (Q08210 whole entry, looked up): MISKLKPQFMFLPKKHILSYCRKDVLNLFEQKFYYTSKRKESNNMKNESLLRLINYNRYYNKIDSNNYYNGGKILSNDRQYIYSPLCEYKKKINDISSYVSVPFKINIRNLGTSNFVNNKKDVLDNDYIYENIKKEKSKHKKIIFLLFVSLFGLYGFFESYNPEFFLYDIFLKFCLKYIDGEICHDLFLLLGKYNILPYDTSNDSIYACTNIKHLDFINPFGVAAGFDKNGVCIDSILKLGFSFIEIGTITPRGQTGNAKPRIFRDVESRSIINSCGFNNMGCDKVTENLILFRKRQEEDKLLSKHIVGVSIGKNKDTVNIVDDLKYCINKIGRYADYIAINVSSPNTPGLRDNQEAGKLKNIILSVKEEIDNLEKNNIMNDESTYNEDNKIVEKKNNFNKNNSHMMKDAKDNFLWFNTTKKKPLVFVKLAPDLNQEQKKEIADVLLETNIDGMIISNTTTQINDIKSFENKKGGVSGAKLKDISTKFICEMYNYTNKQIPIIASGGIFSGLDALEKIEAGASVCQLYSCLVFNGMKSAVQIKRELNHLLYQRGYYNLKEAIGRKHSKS
Chain of E3 ubiquitin-protein ligase XIAP (Homo sapiens) (P98170 whole entry, looked up): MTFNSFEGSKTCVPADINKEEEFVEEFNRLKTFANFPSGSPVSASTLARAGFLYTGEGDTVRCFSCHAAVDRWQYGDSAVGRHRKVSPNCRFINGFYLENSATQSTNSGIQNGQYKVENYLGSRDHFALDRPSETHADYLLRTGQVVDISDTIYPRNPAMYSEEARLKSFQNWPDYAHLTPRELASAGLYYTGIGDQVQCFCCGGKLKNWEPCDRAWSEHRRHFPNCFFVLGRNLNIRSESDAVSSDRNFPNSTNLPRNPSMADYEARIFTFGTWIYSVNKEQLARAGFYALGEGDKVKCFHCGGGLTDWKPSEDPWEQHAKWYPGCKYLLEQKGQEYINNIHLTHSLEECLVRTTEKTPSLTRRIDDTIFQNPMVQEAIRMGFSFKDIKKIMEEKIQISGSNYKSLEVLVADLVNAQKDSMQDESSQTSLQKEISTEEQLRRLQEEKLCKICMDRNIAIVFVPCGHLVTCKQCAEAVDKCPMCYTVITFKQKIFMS

As for `O=C1C2C=CC(C(O)C(c3ccccc3)c3ccccc3)N(Nc3ccccc3F)C2C(=O)N1c1ccccc1` (stereo not given), the z-score in experiment [1] is -0.353; in [2], -0.704 (inactive); in experiment [3], -0.813 (inactive); in experiment [5] it was 0.34 (inactive); in [6], 1.52 (inactive); in experiment [7], -0.872 (inactive). In addition, the z-score in [8] was -0.82 (inactive); in [9], -1.32. Moreover, the composite z-score in experiment [4] was 1.68 (inactive); in experiment [10], 0.0617.

In the case of `C=C(COC)C(=O)CC[C@H](OC(C)=O)c1ccccc1OCCO`, the z-score in [1] is -0.812; in experiment [2], -0.86 (inactive); in experiment [3], -2.03 (inactive); in experiment [5] it was -0.435 (inactive); in [6], -0.0727 (inactive); in [7], 0.732 (inactive). Also, the z-score in [8] is 0.373 (inactive); in experiment [9], -2.37. Further, the composite z-score in [4] is -1.56 (inactive); in experiment [10], 0.0153.

Regarding `C=C(CCCC)/C(=C/C[C@@H](OC(C)=O)c1cccc(OCCO)c1)c1cc(C(=O)OC)ccc1OC`, the z-score in [1] was 0.978; in experiment [2], 1.12 (inactive); in experiment [3], 0.0348 (inactive); in experiment [5], 0.0599 (inactive); in experiment [6], 0.523 (inactive); in experiment [7], 0.508 (inactive). Also, the z-score in experiment [8] was 0.583 (inactive); in experiment [9], 0.1. Besides, the results for the composite z-score in experiment [4] and in experiment [10] were -0.943 (inactive) and -0.0447, respectively.

Regarding `COc1ccc(NN2C(C(O)c3ccccc3)C=CC3C(=O)N(C4CCCCC4)C(=O)C32)cc1` (stereo not given), the z-score was -0.403 in experiment [1]; 0.047 (inactive) in experiment [2]; -0.0925 (inactive) in experiment [3]; 0.505 (inactive) in experiment [5]; 1.5 (inactive) in experiment [6]; -0.0187 (inactive) in experiment [7]. The z-score in experiment [8] is 0.0413 (inactive); in experiment [9], 0.0134. In addition, the composite z-score in experiment [4] is -0.638 (inactive); in [10], 0.0348.

Consider `COC(=O)C1=CC(CCCO)=CC(c2ccc(CN3CCCC3)cc2)N(C)C=C1C(=O)OC` (stereo not given), for which the z-score in experiment [1] is 0.407; in [2], 0.0335 (inactive); in experiment [3], -0.381 (inactive); in [5] it was 0.543 (inactive); in experiment [6], 0.326 (inactive); in experiment [7], 0.98 (inactive). Further, the z-score was 1.32 (inactive) in [8] and 0.154 in [9]. The composite z-score was -1.58 (inactive) in experiment [4] and -0.153 in experiment [10].

Turning to `CCOC(=O)C=C1C[C@@H](c2cccc([N+](=O)[O-])c2)O[C@@H](c2cccc([N+](=O)[O-])c2)O1`, the z-score is 0.151 in experiment [1]; 2.03 (inactive) in experiment [2]; 0.226 (inactive) in experiment [3]; 0.285 (inactive) in experiment [5]; 1.79 (inactive) in [6]; -0.402 (inactive) in experiment [7]. Moreover, the z-score in [8] was 0.335 (inactive); in experiment [9] it was -0.969. Also, the composite z-score was 0.917 (inactive) in experiment [4] and 0.127 in experiment [10].

As to `C=C(CCCC)C(=O)CC[C@@H](OC(C)=O)c1ccc(OCCO)cc1`, the z-score is -0.603 in experiment [1]; -2 (inactive) in experiment [2]; -0.953 (inactive) in experiment [3]; 1.07 (inactive) in [5]; 0.662 (inactive) in experiment [6]; 0.227 (inactive) in experiment [7]. Also, the figures for the z-score in experiment [8] and in experiment [9] were 0.189 (inactive) and -0.894, respectively. Also, the results for the composite z-score in [4] and in experiment [10] were -1.78 (inactive) and -0.074, respectively.

For `COC(=O)[C@@]1(Cc2ccc(F)cc2)[C@H]2c3cc(C(=O)N4CCCC4)n(Cc4ccc(OC(F)(F)F)cc4)c3C[C@H]2CN1C(=O)c1ccccc1`, the z-score in experiment [1] was 0.178; in experiment [2], 0.944 (inactive); in [3] it was -0.799 (inactive); in [5], 0.827 (inactive); in [6], 0.157 (inactive); in experiment [7], -0.961 (inactive). The values for the z-score in experiment [8] and in experiment [9] were -0.678 (inactive) and -0.453, respectively. The composite z-score in experiment [4] is -0.132 (inactive); in experiment [10] it was 0.0306.

Consider `C=CC[C@H](O)c1ccc(O)c2ccccc12`, for which the z-score is -0.129 in [1]; -15.1 (active) in [2]; -1.42 (inactive) in experiment [3]; 0.614 (inactive) in experiment [5]; 0.891 (inactive) in [6]; 0.682 (inactive) in experiment [7]. Also, the z-score in [8] was 0.419 (inactive); in experiment [9], -1.05. For the same compound, the composite z-score in experiment [4] is -1.86 (inactive); in experiment [10], -0.113.

As to `COCCOC(=O)N1C(=O)[C@@]2(c3ccccc31)[C@H](C(=O)Nc1nc3ccccc3s1)[C@H]1C(=O)O[C@H](c3ccccc3)[C@H](c3ccccc3)N1[C@@H]2c1ccccc1OCCO`, the z-score in experiment [1] is -0.49; in experiment [2], 2.38 (inactive); in [3] it was -0.304 (inactive); in experiment [5], 2.9 (inactive); in experiment [6] it was 2.25 (inactive); in experiment [7], 0.0795 (inactive). Moreover, the z-score was -0.315 (inactive) in experiment [8] and -0.236 in experiment [9]. The composite z-score in [4] is 1.38 (inactive); in [10], 0.0245.

On to `COc1cccc(C)c1NC(=O)O[C@H]1[C@H](OC(=O)Nc2ccc3c(c2)OCO3)[C@H](OC(=O)Nc2ccc3c(c2)OCO3)[C@@H](OC)O[C@@H]1CO`, for which the z-score in experiment [1] was -0.73; in experiment [2], 1.27 (inactive); in experiment [3], -0.494 (inactive); in [5] it was 0.606 (inactive); in [6] it was 1.6 (inactive); in experiment [7] it was 0.84 (inactive). Moreover, the z-score was -0.0834 (inactive) in experiment [8] and -0.708 in experiment [9]. Also, the composite z-score in experiment [4] is -0.713 (inactive); in [10], 1.64.

Regarding `COc1ccc(C(=O)Nc2cccc(CN3C(=O)[C@]4(O[C@H](CC(=O)N(CCO)Cc5ccccc5)[C@@H]([Si](C)(C)c5ccc(OC)cc5)[C@@H]4C)c4ccccc43)c2)cc1`, the z-score was -0.754 in experiment [1]; 0.404 (inactive) in experiment [2]; -1.87 (inactive) in experiment [3]; 0.769 (inactive) in [5]; 3.54 (inactive) in [6]; 1.46 (inactive) in [7]. Further, the z-score is 0.852 (inactive) in [8] and -1.52 in experiment [9]. For the same compound, the composite z-score in experiment [4] was -1.92 (inactive); in experiment [10] it was 1.38.

With `COc1ccc(CCNC(=O)[C@@]2(c3ccc([N+](=O)[O-])cc3)CC(=O)N(C3CCCCC3)[C@@H]2c2ccc(CO)cc2I)cc1`, the z-score is -1.29 in [1]; 0.633 (inactive) in experiment [2]; -0.949 (inactive) in experiment [3]; 0.14 (inactive) in experiment [5]; 1.86 (inactive) in experiment [6]; 0.359 (inactive) in experiment [7]. Moreover, the values for the z-score in [8] and in [9] were -0.0406 (inactive) and -0.593, respectively. Further, the results for the composite z-score in experiment [4] and in [10] were 1.45 (inactive) and -0.16, respectively.
